According to the supplement of paper PMC11001985:

Each target was assayed with C#CCNC(=O)CCSSCCC(=O)NCCc1ccc(C=O)c(C=O)c1 (assay: lysine labeling ratio R10:1 (500 µM / 50 µM probe), SILAC-ABPP in living cells; higher = lower intrinsic lysine reactivity toward the probe, active = 2 or less). Conditions: HeLa; probe concentrations 500 vs 50 µM.
Method in brief: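 An alkyne-tagged lysine probe with a disulfide linker labelled living HeLa cells in PBS at room temperature at either 50 µM or 500 µM, using SILAC light and heavy cells in forward and reverse label swaps. Lysates were mixed, clicked to biotin-azide, trypsin-digested, enriched on neutravidin, DTT-released, alkylated and measured by LC-MS/MS on a TIMS-TOF Pro. Each lysine's R is the filtered median high-probe/low-probe MS1 peptide ratio, combined as the median over forward and reverse replicates, with 20 as the upper limit.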

Sequence of UniProt P08195 (P08195 whole entry): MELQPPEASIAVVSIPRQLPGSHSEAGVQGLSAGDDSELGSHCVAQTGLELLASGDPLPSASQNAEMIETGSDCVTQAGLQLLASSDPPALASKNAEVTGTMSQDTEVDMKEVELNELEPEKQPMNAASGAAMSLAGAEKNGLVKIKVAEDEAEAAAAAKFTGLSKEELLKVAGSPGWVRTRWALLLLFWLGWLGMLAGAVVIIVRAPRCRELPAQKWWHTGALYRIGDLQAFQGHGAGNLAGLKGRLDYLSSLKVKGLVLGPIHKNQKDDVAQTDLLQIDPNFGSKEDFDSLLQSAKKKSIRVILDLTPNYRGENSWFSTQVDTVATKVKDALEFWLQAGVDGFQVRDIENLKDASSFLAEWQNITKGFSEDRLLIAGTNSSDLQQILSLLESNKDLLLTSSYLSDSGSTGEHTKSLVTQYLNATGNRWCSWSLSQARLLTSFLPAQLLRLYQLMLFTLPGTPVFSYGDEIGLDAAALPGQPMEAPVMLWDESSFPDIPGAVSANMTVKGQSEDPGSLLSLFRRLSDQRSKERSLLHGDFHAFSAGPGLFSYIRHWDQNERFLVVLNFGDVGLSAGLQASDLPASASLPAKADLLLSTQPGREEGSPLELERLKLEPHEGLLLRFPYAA
Sequence of UniProt P38646 (P38646 whole entry): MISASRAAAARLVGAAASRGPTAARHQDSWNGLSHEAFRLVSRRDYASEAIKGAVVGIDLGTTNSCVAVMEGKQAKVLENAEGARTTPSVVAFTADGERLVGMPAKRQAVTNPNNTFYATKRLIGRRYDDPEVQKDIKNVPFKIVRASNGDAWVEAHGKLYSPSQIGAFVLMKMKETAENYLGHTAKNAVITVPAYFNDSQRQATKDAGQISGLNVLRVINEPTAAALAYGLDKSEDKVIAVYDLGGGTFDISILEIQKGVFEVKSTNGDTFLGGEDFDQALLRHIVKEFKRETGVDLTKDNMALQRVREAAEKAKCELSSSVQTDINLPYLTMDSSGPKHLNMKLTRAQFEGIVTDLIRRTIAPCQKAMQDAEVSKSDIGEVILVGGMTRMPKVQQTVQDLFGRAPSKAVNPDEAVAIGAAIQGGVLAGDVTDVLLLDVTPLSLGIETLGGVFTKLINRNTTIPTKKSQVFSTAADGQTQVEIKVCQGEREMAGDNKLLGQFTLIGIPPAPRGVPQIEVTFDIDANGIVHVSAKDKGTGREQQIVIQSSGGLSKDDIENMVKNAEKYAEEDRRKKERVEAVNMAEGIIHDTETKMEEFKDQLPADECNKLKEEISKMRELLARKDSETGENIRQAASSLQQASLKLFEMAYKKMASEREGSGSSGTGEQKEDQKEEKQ
Sequence of UniProt P25445 (P25445 whole entry): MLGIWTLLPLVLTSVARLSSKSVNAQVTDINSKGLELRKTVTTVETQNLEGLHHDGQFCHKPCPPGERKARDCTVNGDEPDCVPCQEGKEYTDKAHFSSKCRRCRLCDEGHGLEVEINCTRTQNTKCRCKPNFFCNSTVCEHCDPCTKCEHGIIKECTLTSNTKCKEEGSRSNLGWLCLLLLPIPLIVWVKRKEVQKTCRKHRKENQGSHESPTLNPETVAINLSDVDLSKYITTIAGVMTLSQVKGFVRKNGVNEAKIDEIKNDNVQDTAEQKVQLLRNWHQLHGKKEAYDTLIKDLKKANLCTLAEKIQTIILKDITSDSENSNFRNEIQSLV
Sequence of UniProt P42785 (P42785 whole entry): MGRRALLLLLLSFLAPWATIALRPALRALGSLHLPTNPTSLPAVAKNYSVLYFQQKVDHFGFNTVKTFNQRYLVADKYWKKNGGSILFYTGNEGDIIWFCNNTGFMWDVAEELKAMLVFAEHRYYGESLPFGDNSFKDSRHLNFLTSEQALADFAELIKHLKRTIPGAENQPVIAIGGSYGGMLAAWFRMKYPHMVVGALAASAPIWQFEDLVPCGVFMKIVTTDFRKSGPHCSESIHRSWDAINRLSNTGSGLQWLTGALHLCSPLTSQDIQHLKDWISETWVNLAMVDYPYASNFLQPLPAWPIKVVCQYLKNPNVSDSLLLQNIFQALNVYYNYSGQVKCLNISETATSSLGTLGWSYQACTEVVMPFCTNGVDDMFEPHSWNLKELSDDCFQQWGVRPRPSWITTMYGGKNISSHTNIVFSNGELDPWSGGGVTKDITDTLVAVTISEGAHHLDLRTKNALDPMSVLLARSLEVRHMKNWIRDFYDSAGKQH
Sequence of UniProt P35221 (P35221 whole entry): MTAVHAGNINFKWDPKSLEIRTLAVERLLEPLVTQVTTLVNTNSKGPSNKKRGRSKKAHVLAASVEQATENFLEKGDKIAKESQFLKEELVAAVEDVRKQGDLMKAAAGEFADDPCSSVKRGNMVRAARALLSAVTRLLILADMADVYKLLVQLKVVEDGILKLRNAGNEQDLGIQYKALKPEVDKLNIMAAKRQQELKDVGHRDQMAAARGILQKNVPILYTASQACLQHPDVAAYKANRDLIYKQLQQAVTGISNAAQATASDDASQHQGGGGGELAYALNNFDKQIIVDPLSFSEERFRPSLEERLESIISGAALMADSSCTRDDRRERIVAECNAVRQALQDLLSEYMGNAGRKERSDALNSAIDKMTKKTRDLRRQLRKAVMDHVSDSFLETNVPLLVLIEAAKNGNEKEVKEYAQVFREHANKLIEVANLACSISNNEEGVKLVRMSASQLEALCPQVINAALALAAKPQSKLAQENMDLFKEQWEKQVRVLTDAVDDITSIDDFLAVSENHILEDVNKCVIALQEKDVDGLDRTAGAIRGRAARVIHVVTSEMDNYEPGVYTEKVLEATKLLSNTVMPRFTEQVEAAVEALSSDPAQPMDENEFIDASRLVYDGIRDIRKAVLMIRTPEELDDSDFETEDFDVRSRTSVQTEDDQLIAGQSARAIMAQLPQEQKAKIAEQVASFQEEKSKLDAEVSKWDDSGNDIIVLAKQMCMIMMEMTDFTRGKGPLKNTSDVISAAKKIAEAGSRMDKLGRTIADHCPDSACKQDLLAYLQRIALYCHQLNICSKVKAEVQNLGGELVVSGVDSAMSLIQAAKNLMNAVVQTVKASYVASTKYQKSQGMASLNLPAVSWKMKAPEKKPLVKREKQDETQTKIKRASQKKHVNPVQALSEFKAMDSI
Sequence of UniProt Q9H6B4 (Q9H6B4 whole entry): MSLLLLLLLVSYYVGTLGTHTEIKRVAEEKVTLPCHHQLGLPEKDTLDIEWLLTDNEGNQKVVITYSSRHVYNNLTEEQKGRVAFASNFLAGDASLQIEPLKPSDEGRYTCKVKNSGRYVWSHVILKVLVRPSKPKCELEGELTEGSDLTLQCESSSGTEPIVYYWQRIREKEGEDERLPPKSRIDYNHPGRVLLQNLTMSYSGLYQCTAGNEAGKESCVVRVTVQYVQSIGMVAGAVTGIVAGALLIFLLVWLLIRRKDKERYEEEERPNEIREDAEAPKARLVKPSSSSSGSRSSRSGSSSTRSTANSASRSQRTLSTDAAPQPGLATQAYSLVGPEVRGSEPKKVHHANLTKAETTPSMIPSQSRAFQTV
Sequence of UniProt O15067 (O15067 whole entry): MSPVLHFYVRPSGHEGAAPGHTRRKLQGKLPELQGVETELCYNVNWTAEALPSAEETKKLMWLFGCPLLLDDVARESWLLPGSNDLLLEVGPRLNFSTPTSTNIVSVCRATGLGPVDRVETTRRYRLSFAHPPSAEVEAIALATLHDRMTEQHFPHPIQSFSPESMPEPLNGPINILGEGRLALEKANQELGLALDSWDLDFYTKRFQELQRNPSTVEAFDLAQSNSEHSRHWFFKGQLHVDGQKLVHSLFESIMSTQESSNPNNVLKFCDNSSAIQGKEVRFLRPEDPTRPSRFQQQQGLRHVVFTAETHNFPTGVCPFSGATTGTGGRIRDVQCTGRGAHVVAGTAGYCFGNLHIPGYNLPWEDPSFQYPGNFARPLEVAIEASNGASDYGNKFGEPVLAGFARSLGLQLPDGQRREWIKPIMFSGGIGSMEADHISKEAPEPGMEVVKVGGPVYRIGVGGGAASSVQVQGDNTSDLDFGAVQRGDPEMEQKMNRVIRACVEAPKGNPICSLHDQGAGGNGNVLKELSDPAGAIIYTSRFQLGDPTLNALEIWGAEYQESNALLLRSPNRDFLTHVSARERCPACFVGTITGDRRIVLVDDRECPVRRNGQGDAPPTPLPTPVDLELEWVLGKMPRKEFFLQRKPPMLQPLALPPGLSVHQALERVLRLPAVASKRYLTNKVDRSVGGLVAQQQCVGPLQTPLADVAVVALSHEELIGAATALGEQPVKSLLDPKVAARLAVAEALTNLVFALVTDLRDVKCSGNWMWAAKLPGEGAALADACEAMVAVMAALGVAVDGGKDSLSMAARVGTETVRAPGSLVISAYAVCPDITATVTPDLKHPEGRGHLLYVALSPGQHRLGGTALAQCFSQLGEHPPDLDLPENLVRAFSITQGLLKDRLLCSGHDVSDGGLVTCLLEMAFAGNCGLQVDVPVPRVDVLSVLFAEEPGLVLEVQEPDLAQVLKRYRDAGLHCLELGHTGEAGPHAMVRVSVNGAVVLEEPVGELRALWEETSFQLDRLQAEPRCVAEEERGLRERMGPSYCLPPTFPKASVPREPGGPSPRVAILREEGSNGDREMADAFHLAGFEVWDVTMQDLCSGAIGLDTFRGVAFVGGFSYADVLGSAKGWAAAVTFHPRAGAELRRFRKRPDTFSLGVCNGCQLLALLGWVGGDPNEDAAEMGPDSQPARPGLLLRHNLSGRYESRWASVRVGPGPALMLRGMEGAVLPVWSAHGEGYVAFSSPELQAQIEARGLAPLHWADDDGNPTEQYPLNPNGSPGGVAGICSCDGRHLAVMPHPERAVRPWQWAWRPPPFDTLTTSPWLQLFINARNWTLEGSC
Sequence of UniProt P16949 (P16949 whole entry): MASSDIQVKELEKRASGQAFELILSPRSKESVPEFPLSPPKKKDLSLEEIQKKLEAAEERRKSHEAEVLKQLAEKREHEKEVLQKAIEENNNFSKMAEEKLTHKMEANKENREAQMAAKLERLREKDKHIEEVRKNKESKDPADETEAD

| Target | lysine labeling ratio R10:1 |
| --- | --- |
| TXNRD1 (lysine site: K396) (UniProt Q16881) | 2.09 (inactive) |
| PPIB (lysine site: K186) (UniProt P23284) | 3.18 (inactive) |
| PLS3 (lysine site: K59) (UniProt P13797) | 1.41 (active) |
| WNT5A (lysine site: K171) (UniProt P41221) | 3.57 (inactive) |
| FAS (lysine site: K100) (UniProt P25445) | 1.44 (active) |
| IDH2 (lysine site: K384) (UniProt P48735) | 3.48 (inactive) |
| CDCP1 (lysine site: K454) (UniProt Q9H5V8) | 1.89 (active) |
| KPNB1 (lysine site: K376) (UniProt Q14974) | 2.54 (inactive) |
| IGF1R (lysine site: K709) (UniProt P08069) | 4.79 (inactive) |
| STMN1 (lysine site: K53) (UniProt P16949) | 1.68 (active) |
| HSPA9 (lysine site: K345) (UniProt P38646) | 1.17 (active) |
| LAMB1 (lysine site: K184) (UniProt P07942) | 1.21 (active) |
| UniProt P60842 (lysine site: K146) | 3.63 (inactive) |
| TFPI (lysine site: K64) (UniProt P10646) | 1.41 (active) |
| UniProt P04439 (lysine site: K92) | 3.31 (inactive) |
| SLC3A2 (lysine site: K299) (UniProt P08195) | 6.33 (inactive) |
| XRCC6 (lysine site: K338) (UniProt P12956) | 1.69 (active) |
| CTNNA1 (lysine site: K748) (UniProt P35221) | 2.15 (inactive) |
| CHCHD3 (lysine site: K89) (UniProt Q9NX63) | 0.99 (active) |
| DDX3X (lysine site: K118) (UniProt O00571) | 4.1 (inactive) |

| Target | lysine labeling ratio R10:1 |
| --- | --- |
| STOM (lysine site: K198) (UniProt P27105) | 5.83 (inactive) |
| CLMP (lysine site: K172) (UniProt Q9H6B4) | 4.28 (inactive) |
| PFAS (lysine site: K639) (UniProt O15067) | 1.58 (active) |
| UniProt Q8WXI7 (lysine site: K13985) | 7.69 (inactive) |
| UniProt P61077 (lysine site: K8) | 3.43 (inactive) |
| UniProt Q8WXI7 (lysine site: K13072) | 11.1 (inactive) |
| FBLN1 (lysine site: K187) (UniProt P23142) | 2.05 (inactive) |
| PRCP (lysine site: K228) (UniProt P42785) | 2.59 (inactive) |
| SLC3A2 (lysine site: K255) (UniProt P08195) | 1.64 (active) |
| ITGA3 (lysine site: K407) (UniProt P26006) | 2.96 (inactive) |
| ATAD3B (lysine site: K46) (UniProt Q5T9A4) | 3.54 (inactive) |
| TSPAN6 (lysine site: K146) (UniProt O43657) | 1.28 (active) |
| SDCBP (lysine site: K223) (UniProt O00560) | 2.46 (inactive) |
| UniProt Q8WXI7 (lysine site: K13384) | 7.85 (inactive) |
| NUCB1 (lysine site: K205) (UniProt Q02818) | 4.75 (inactive) |
| UniProt P62277 (lysine site: K9) | 2.44 (inactive) |
| SDC2 (lysine site: K134) (UniProt P34741) | 3.52 (inactive) |
| HSPA9 (lysine site: K106) (UniProt P38646) | 6.72 (inactive) |
| LAMC1 (lysine site: K1093) (UniProt P11047) | 2.13 (inactive) |
| L1CAM (lysine site: K998) (UniProt P32004) | 6.57 (inactive) |
